Experimental data taken from PubChem BioAssay (NCI).
This is part of a sample that, as a whole, favours compounds with a hit. Of some 79,000 tested, about 15% had one in any assay. Activity calls are given as the source filed them. Cut-off read from the data, not from the text of the source: active = growth inhibition above about 70%; inactive = the rest.

Columns and labels:
[1] = NCI Yeast Anticancer Drug Screen. Data for the wt2 strain (AID 169);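 note: 0% = growth of vehicle-treated yeast cultures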; settings: S. cerevisiae wt2 strain growth inhibition, active compounds read high
How it was run: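 This strain belongs to a panel of yeast strains with defined genetic alterations in DNA damage repair or cell cycle control. Compounds are applied, and growth inhibition is measured against vehicle-treated cultures.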

[2] = NCI Yeast Anticancer Drug Screen. Data for the mlh1 strain (AID 171);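 note: 0% = growth of vehicle-treated control cultures of the same strain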; settings: S. cerevisiae mlh1 strain growth inhibition, active compounds read high
How it was run: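 Growth of the mutant yeast strain after compound exposure, expressed as inhibition relative to vehicle-only controls.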

[3] = NCI Yeast Anticancer Drug Screen. Data for the sgs1 strain (AID 173);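 note: 0% = growth of vehicle-only control cultures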; settings: S. cerevisiae sgs1 mutant, active compounds read high
How it was run: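 Growth of a yeast strain bearing a defined genetic alteration is measured after compound treatment. Inhibition is expressed relative to vehicle-only controls.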

[4] = NCI Yeast Anticancer Drug Screen. Data for the mlh1 rad18 strain (AID 175); settings: S. cerevisiae mlh1 rad18 strain growth inhibition, active compounds read high
How it was run: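 Read-out is yeast growth inhibition, calculated against vehicle-only controls. The compound was applied to a strain engineered with DNA damage repair alterations.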

[5] = NCI Yeast Anticancer Drug Screen. Data for the rad18 strain (AID 177); settings: S. cerevisiae rad18 mutant growth inhibition, active compounds read high
How it was run: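 Growth of the mutant yeast strain after compound exposure, normalised to vehicle-only cultures.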

[6] = NCI Yeast Anticancer Drug Screen. Data for the rad52 strain (AID 147);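 note: 0% = growth of vehicle-treated control cultures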; settings: S. cerevisiae rad52 mutant growth inhibition, active compounds read high
How it was run: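 Compounds are applied to a genetically defined yeast strain lacking normal DNA damage repair, and inhibition of growth is expressed relative to cultures given vehicle only.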

[7] = NCI Yeast Anticancer Drug Screen. Data for the wt1 strain (AID 149);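 note: 0% = growth of vehicle-treated wt1 cultures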; settings: S. cerevisiae wt1 strain (SPY 50644) growth inhibition, active compounds read high
How it was run: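 Readout: yeast growth inhibition, normalised to vehicle controls, in the wt1 strain exposed to test compounds.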

[8] = NCI Yeast Anticancer Drug Screen. Data for the rad50EPP+ strain (AID 151);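 note: 0% = growth of vehicle-treated control cultures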; settings: S. cerevisiae rad50 mutant strain, active compounds read high
How it was run: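 Compounds were applied to the rad50EPP+ yeast strain, which bears a defined DNA repair alteration, and growth inhibition was determined relative to vehicle-treated cultures.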

[9] = NCI Yeast Anticancer Drug Screen. Data for the mgt1 strain (AID 153); settings: S. cerevisiae mgt1 mutant growth inhibition, active compounds read high
How it was run: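 Strain: mgt1 yeast, one of a set carrying defined DNA damage repair or cell cycle control alterations. Compound-treated growth compared with vehicle.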

[10] = NCI Yeast Anticancer Drug Screen. Data for the rad50 strain (AID 155);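 note: 0% = growth of vehicle-only cultures of the same strain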; settings: S. cerevisiae rad50 strain growth inhibition, active compounds read high
How it was run: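 Compounds were tested on a yeast strain with an engineered DNA damage repair alteration; the reported value is growth inhibition normalised to vehicle treatment.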

[11] = NCI Yeast Anticancer Drug Screen. Data for the mec2-1 strain (AID 157); settings: S. cerevisiae mec2-1 strain, active compounds read high
How it was run: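 Strain: mec2-1 (DNA repair/cell cycle alteration). Compound exposure, then growth measured; inhibition expressed relative to vehicle.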

[12] = NCI Yeast Anticancer Drug Screen. Data for the rad14 strain (AID 159);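 note: 0% = growth of vehicle-treated control cultures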; settings: S. cerevisiae rad14 strain growth inhibition, active compounds read high
How it was run: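 Compound-treated yeast with a defined DNA-repair lesion; growth inhibition normalised to vehicle-treated cultures.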

[13] = NCI Yeast Anticancer Drug Screen. Data for the sgs1 mgt1 strain (AID 161);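 note: 0% = growth of cultures given vehicle only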; settings: S. cerevisiae sgs1 mgt1 strain, active compounds read high
How it was run: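 Inhibition of yeast growth, normalised to vehicle-treated controls, is reported for a strain bearing genetic alterations in DNA damage repair.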

[14] = NCI Yeast Anticancer Drug Screen. Data for the CLN2oe strain (AID 163);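 note: 0% = growth of vehicle-only control cultures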; settings: S. cerevisiae CLN2oe strain, active compounds read high
How it was run: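 Growth of a genetically modified yeast strain is measured after compound exposure and compared with cultures given vehicle alone.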

[15] = NCI Yeast Anticancer Drug Screen. Data for the cln2 rad14 strain (AID 165);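 note: 0% = growth equal to vehicle treated cultures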; settings: S. cerevisiae cln2 rad14 strain, active compounds read high
How it was run: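 Compounds are applied to the cln2 rad14 yeast strain, and growth is then compared with that of vehicle-treated cultures to give inhibition.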

[16] = NCI Yeast Anticancer Drug Screen. Data for the bub3 strain (AID 167); settings: S. cerevisiae bub3 mutant strain, active compounds read high
How it was run: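 Growth of a checkpoint-deficient yeast mutant is measured after compound exposure. Values represent inhibition relative to vehicle.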

[17] = at 5.0 µM (retest, dose inferred, filed as 0.5)
[18] = at 50.0 µM (retest, dose inferred, filed as 5.0)

Measured: growth inhibition

Clc1ccc(NCNC2Nc3ccccc3N2)cc1Cl
inactive: [1]; at 1.2 µM -4% | [1]; at 3.7 µM -1% | [1]; at 11.0 µM 9% | [2]; at 1.2 µM -2% | [2]; at 3.7 µM 0% | [2]; at 11.0 µM 13% | [3]; at 1.2 µM 1% | [3]; at 3.7 µM 5% | [3]; at 11.0 µM 34% | [4]; [17] 55% | [4]; at 50.0 µM 29.8% | [5]; at 1.2 µM 27% | [5]; at 3.7 µM 65%
active: [1]; at 33.0 µM 91% | [1]; at 100.0 µM 98% | [2]; at 33.0 µM 71% | [2]; at 100.0 µM 99% | [3]; at 33.0 µM 92% | [3]; at 100.0 µM 99% | [4]; [18] 98% | [5]; at 11.0 µM 92% | [5]; at 33.0 µM 96% | [5]; at 100.0 µM 98%

CC1=C(C(=O)NCc2ccccc2)C(c2ccccc2)C(C(=O)NCc2ccccc2)=C(C)N1
inactive: [6]; at 1.2 µM -3% | [6]; at 3.7 µM -4% | [6]; at 11.0 µM -4% | [6]; at 33.0 µM -20% | [7]; at 1.2 µM 0% | [7]; at 3.7 µM -1% | [7]; at 11.0 µM -4% | [7]; at 33.0 µM 4% | [8]; at 1.2 µM -3% | [8]; at 3.7 µM -1% | [8]; at 11.0 µM 3% | [8]; at 33.0 µM 3% | [8]; at 100.0 µM 0% | [9]; at 1.2 µM -2% | [9]; at 3.7 µM -2% | [9]; at 11.0 µM -3% | [9]; at 33.0 µM 6% | [10]; at 1.2 µM -14% | [10]; at 3.7 µM 21% | [10]; [17] 2% | [10]; at 11.0 µM 22% | [10]; at 33.0 µM 36% | [11]; at 1.2 µM -1% | [11]; at 3.7 µM -4% | [11]; [17] 11% | [11]; at 11.0 µM -3% | [11]; at 33.0 µM 18% | [12]; at 1.2 µM 1% | [12]; at 3.7 µM 4% | [12]; at 11.0 µM 6% | [12]; at 33.0 µM 16% | [13]; [17] -1% | [14]; at 1.2 µM -5% | [14]; at 3.7 µM 1% | [14]; at 11.0 µM -2% | [14]; at 33.0 µM 4% | [14]; at 100.0 µM 63% | [15]; [17] -7% | [15]; [18] 51% | [15]; at 50.0 µM 11.4% | [16]; at 1.2 µM -1% | [16]; at 3.7 µM 1% | [16]; [17] 6% | [16]; at 11.0 µM 0% | [16]; at 33.0 µM 45% | [1]; at 1.2 µM -1% | [1]; at 3.7 µM 7% | [1]; at 11.0 µM -3% | [1]; at 33.0 µM 10% | [2]; at 1.2 µM -4% | [2]; at 3.7 µM -3% | [2]; at 11.0 µM -3% | [2]; at 33.0 µM 8% | [3]; at 1.2 µM -1% | [3]; at 3.7 µM -2% | [3]; at 11.0 µM 5% | [3]; at 33.0 µM 40% | [4]; [17] 4% | [5]; at 1.2 µM 2% | [5]; at 3.7 µM 3% | [5]; at 11.0 µM 7% | [5]; at 33.0 µM 60%
active: [6]; at 100.0 µM 85% | [7]; at 100.0 µM 89% | [9]; at 100.0 µM 97% | [10]; [18] 75% | [10]; at 50.0 µM 75.5% | [10]; at 100.0 µM 91% | [11]; [18] 81% | [11]; at 50.0 µM 93.3% | [11]; at 100.0 µM 94% | [12]; at 100.0 µM 92% | [13]; [18] 82% | [13]; at 50.0 µM 70.7% | [16]; [18] 84% | [16]; at 50.0 µM 87.8% | [16]; at 100.0 µM 94% | [1]; at 100.0 µM 91% | [2]; at 100.0 µM 96% | [3]; at 100.0 µM 93% | [4]; [18] 82% | [4]; at 50.0 µM 93.1% | [5]; at 100.0 µM 96%

CC1CC(C)(C)CC(OCCN2CCCCC2)(c2ccccc2)C1 (centres undefined)
active: [6]; at 100.0 µM 84% | [9]; at 100.0 µM 83% | [10]; [18] 89% | [10]; at 50.0 µM 87.8% | [10]; at 100.0 µM 82% | [12]; at 100.0 µM 99% | [13]; [18] 79% | [13]; at 50.0 µM 83.5% | [14]; at 100.0 µM 87% | [16]; [18] 74% | [16]; at 50.0 µM 78.8% | [16]; at 100.0 µM 75% | [1]; at 100.0 µM 80% | [2]; at 100.0 µM 87% | [3]; at 100.0 µM 95% | [4]; [18] 79% | [4]; at 50.0 µM 84.8% | [5]; at 100.0 µM 91%
inactive: [6]; at 1.2 µM -1% | [6]; at 3.7 µM 8% | [6]; at 11.0 µM 15% | [6]; at 33.0 µM 25% | [7]; at 1.2 µM 2% | [7]; at 3.7 µM 5% | [7]; at 11.0 µM 12% | [7]; at 33.0 µM 14% | [7]; at 100.0 µM 32% | [8]; at 1.2 µM -5% | [8]; at 3.7 µM 1% | [8]; at 11.0 µM -3% | [8]; at 33.0 µM -3% | [8]; at 100.0 µM -2% | [9]; at 1.2 µM 0% | [9]; at 3.7 µM 2% | [9]; at 11.0 µM 10% | [9]; at 33.0 µM 32% | [10]; at 1.2 µM 3% | [10]; at 3.7 µM 8% | [10]; [17] 28% | [10]; at 11.0 µM 19% | [10]; at 33.0 µM 25% | [11]; at 1.2 µM 0% | [11]; at 3.7 µM 3% | [11]; [17] 4% | [11]; at 11.0 µM 10% | [11]; at 33.0 µM 11% | [11]; [18] 10% | [11]; at 50.0 µM 36.3% | [11]; at 100.0 µM 54% | [12]; at 1.2 µM 7% | [12]; at 3.7 µM 21% | [12]; at 11.0 µM 37% | [12]; at 33.0 µM 62% | [13]; [17] 4% | [14]; at 1.2 µM 2% | [14]; at 3.7 µM 7% | [14]; at 11.0 µM 20% | [14]; at 33.0 µM 50% | [15]; [17] -1% | [15]; [18] 26% | [15]; at 50.0 µM 52.2% | [16]; at 1.2 µM -3% | [16]; at 3.7 µM 4% | [16]; [17] -16% | [16]; at 11.0 µM 17% | [16]; at 33.0 µM 52% | [1]; at 1.2 µM 0% | [1]; at 3.7 µM 5% | [1]; at 11.0 µM 21% | [1]; at 33.0 µM 32% | [2]; at 1.2 µM 1% | [2]; at 3.7 µM 5% | [2]; at 11.0 µM 17% | [2]; at 33.0 µM 15% | [3]; at 1.2 µM 3% | [3]; at 3.7 µM 12% | [3]; at 11.0 µM 40% | [3]; at 33.0 µM 63% | [4]; [17] 7% | [5]; at 1.2 µM -3% | [5]; at 3.7 µM 11% | [5]; at 11.0 µM 30% | [5]; at 33.0 µM 55%
